Values without a mark were called inactive. Calls follow the shape of the dose curve; as a rule, active = well fitted curve in the direction sought with a large enough effect; inconclusive = small, poorly fitted or top-dose-only effect, or effect the other way, or another doubt; inactive = no such curve, though single readings can be large or run the other way.
Experiment: qHTS of Nrf2 Activators: LOPAC Validation (AID 624149); also: 0% is about no effect
Details: Nrf2/ARE reporter cell assay; series mostly up to 46.1 µM; activation: at the top concentration
Outline: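 Following overnight seeding in 5% FBS OPTI-MEM, AREc32_Fluc cells receive compounds for a 24 hr incubation at 37 deg C with 5% CO2. Steady-Glo is added, and after 30 min at RT luminescence is recorded.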

| Structure (SMILES) | activation [%] |
| --- | --- |
| CN1CCc2cc(O)cc3c2[C@H]1Cc1ccc(O)c(O)c1-3 | 5.59 |
| CC(=O)OCC1=C(C(=O)O)N2C(=O)[C@@H](NC(=O)CCC[C@@H](N)C(=O)O)[C@H]2SC1 | 4.45 |
| C[N+]1(C)CCOC(O)(c2ccc(-c3ccc(C4(O)C[N+](C)(C)CCO4)cc3)cc2)C1 (configuration not stated) | -1.83 |
| CCCC[N+]1(C)C2CC(OC(=O)[C@H](CO)c3ccccc3)CC1C1OC12 (some centres not stated) | 0.485 |
| CN1C2CCC1CC(OC(c1ccccc1)c1ccccc1N)C2 (configuration not stated) | -1.95 |
| NNC(=O)c1ccc(O)cc1 | -1.74 |
| COc1cc(CC(C)N)c(OC)cc1I (configuration not stated) | -2.28 |

From PubChem BioAssay (NCATS)
